# Results reported in publication PMC11024108.
# Key:
# Assay in all cases: cross-link between two proteins; cross-linking mass spectrometry
# [1] = biological target: Limbic system-associated membrane protein (UniProt Q8BLK3)
# [2] = biological target: Melanoma inhibitory activity protein 2 (UniProt Q91ZV0)
# [3] = biological target: Microtubule-associated protein 1A (UniProt Q9QYR6)
# [4] = biological target: Mitochondrial import inner membrane translocase subunit TIM16 (UniProt Q9Y3D7)
# [5] = biological target: Mitochondrial import inner membrane translocase subunit Tim9 (UniProt Q9Y5J7)
# [6] = biological target: Monocarboxylate transporter 1 (UniProt P53985)
# Myosin light chain 6B = Myosin light chain 6B (UniProt Q8CI43)
# Myosin-14 = Myosin-14 (UniProt Q6URW6)
# Myosin-9 = Myosin-9 (UniProt Q8VDD5)
# [7] = biological target: NADPH:adrenodoxin oxidoreductase, mitochondrial (UniProt P22570)
# Neurofascin = Neurofascin (UniProt Q810U3)
# [8] = biological target: Neuronal pentraxin receptor (UniProt Q99J85)
# [9] = biological target: Neuronal-specific septin-3 (UniProt Q9Z1S5)
# Septin-11 = Septin-11 (UniProt Q8C1B7)
# Septin-6 = Septin-6 (UniProt Q9R1T4)
# Septin-8 = Septin-8 (UniProt Q8CHH9)
# Septin-9 = Septin-9 (UniProt Q80UG5)
# [10] = biological target: Neutral alpha-glucosidase AB (UniProt Q14697)
# [11] = biological target: Non-POU domain-containing octamer-binding protein (UniProt Q99K48)
# [12] = biological target: Non-selective voltage-gated ion channel VDAC2 (UniProt P45880)
# [13] = biological target: Non-selective voltage-gated ion channel VDAC3 (UniProt Q9Y277)
# [14] = biological target: Nucleosome assembly protein 1-like 4 (UniProt Q78ZA7)
# [15] = biological target: Osteopetrosis-associated transmembrane protein 1 (UniProt Q86WC4)
# [16] = biological target: Peptidyl-prolyl cis-trans isomerase B (UniProt P23284)
# Peroxiredoxin-2 = Peroxiredoxin-2 (UniProt Q61171)
# Peroxiredoxin-4 = Peroxiredoxin-4 (UniProt Q13162)
# [17] = biological target: Peroxisomal bifunctional enzyme (UniProt Q08426)
# [18] = biological target: Phosphoglycerate mutase 1 (UniProt Q9DBJ1)
# [19] = biological target: Plasma membrane calcium-transporting ATPase 4 (UniProt Q6Q477)
# [20] = biological target: Polymerase delta-interacting protein 2 (UniProt Q9Y2S7)
# [21] = biological target: Potassium voltage-gated channel subfamily A member 2 (UniProt P63141)
# Prefoldin subunit 5 = Prefoldin subunit 5 (UniProt Q99471)
# [22] = biological target: Prostaglandin E synthase 2 (UniProt Q9H7Z7)
# [23] = biological target: Proteasome activator complex subunit 2 (UniProt P97372)
# [24] = biological target: Proteasome subunit alpha type-6 (UniProt P60900)
# [25] = biological target: Proteasome subunit alpha type-6 (UniProt Q9QUM9)
# [26] = biological target: Proteasome subunit alpha type-7 (UniProt Q9Z2U0)
# [27] = biological target: Proteasome subunit beta type-4 (UniProt P99026)
# [28] = biological target: Proteasome subunit beta type-7 (UniProt P70195)
# Putative protein FAM10A5 = Putative protein FAM10A5 (UniProt Q8NFI4)
# [29] = biological target: RCC1-like G exchanging factor-like protein (UniProt Q96I51)
# Radixin = Radixin (UniProt P35241)
# [30] = biological target: Ragulator complex protein LAMTOR3 (UniProt Q9UHA4)
# [31] = biological target: Ras-related protein Rab-3A (UniProt P63011)
# [32] = biological target: Rho guanine nucleotide exchange factor 7 (UniProt Q9ES28)
# [33] = biological target: Ribosome-binding protein 1 (UniProt Q9P2E9)
# [34] = biological target: S-adenosylhomocysteine hydrolase-like protein 1 (UniProt Q80SW1)
# Chain of Neutral alpha-glucosidase AB (Q14697 whole entry, the tested form may be a part): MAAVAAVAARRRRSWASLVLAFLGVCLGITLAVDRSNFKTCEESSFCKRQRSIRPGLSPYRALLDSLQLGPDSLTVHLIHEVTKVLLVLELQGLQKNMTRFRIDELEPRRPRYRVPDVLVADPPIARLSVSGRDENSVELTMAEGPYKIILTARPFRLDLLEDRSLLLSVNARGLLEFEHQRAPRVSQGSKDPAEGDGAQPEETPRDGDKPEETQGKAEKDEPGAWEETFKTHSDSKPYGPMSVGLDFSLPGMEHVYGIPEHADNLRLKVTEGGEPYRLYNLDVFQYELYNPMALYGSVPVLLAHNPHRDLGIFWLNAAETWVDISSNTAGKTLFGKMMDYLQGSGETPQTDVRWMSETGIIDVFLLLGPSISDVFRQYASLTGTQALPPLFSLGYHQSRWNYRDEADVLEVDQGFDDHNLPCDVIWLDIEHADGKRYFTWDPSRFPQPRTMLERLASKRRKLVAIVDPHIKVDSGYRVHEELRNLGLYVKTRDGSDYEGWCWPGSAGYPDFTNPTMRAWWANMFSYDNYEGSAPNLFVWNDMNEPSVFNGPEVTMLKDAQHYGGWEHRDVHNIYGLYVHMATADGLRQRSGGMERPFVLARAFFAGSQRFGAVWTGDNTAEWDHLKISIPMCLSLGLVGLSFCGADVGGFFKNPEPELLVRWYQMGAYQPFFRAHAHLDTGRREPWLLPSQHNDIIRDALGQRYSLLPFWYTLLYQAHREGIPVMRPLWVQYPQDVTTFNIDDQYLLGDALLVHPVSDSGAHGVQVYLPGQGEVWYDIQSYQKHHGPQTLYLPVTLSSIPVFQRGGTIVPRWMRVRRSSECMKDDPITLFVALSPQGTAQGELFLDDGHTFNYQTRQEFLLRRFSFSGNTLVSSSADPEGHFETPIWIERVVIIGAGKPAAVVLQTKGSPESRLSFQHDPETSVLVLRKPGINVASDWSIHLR
# Chain of Microtubule-associated protein 1B, P14873 (P14873 whole entry): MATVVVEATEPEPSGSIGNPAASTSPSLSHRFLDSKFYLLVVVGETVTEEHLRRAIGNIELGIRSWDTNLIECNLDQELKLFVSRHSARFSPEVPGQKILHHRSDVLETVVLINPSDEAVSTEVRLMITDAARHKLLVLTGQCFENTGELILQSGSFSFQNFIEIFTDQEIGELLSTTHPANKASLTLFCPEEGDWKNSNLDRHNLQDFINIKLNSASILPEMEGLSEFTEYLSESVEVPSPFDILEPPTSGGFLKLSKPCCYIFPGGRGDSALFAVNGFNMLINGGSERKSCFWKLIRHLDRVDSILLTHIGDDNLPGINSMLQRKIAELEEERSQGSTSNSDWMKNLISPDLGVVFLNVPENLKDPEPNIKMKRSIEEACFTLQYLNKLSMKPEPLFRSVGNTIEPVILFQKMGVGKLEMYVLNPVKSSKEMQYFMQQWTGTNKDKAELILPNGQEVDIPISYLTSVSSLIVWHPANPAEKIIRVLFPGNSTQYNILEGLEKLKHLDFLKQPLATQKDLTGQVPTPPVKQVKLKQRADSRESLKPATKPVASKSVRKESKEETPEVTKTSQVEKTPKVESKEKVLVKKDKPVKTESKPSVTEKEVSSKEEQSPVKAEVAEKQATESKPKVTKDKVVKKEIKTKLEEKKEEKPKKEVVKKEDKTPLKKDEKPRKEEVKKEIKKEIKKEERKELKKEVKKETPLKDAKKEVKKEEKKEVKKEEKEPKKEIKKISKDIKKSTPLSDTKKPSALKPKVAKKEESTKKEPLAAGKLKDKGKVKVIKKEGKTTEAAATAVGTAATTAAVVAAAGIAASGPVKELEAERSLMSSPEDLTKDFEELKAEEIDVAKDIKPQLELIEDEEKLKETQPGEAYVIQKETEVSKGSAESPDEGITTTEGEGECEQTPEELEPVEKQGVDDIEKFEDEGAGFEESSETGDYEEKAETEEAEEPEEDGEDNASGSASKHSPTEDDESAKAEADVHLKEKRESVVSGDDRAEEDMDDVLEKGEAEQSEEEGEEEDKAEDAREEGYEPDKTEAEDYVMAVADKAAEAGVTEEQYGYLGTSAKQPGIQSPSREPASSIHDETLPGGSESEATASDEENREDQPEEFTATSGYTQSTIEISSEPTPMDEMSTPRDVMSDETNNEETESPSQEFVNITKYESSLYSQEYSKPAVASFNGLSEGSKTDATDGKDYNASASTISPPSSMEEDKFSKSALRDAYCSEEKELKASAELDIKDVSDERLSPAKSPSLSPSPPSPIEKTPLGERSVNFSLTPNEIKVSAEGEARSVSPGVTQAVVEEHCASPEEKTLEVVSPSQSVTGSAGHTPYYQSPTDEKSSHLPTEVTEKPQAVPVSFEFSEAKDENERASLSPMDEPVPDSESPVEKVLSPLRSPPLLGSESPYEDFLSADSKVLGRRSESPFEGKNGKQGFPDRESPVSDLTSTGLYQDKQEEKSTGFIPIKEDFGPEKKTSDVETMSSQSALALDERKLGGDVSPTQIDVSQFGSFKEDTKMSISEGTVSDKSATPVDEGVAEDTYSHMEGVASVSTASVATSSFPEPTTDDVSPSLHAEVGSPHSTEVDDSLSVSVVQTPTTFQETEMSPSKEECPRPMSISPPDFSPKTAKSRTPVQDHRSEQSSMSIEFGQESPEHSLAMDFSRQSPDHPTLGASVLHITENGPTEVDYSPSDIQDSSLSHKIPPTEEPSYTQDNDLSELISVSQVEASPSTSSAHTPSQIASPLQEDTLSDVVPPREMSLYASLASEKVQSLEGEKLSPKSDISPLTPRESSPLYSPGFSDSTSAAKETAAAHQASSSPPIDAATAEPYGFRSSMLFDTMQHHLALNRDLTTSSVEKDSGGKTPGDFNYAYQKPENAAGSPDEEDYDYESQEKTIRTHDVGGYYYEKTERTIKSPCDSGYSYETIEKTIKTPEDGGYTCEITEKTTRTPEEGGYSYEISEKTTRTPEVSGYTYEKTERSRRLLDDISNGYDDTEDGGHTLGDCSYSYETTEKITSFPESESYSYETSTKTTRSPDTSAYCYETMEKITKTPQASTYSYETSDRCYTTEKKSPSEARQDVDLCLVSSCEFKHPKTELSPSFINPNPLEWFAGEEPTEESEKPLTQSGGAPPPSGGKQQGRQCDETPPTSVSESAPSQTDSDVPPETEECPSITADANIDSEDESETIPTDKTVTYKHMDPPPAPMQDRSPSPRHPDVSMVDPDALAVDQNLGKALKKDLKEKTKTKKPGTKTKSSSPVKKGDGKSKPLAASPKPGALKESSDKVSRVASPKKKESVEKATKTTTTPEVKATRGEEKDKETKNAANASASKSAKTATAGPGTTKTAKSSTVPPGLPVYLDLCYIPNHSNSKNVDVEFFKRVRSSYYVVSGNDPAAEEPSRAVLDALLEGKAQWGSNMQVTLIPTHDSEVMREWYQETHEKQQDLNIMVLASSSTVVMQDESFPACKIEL
# Chain of Non-selective voltage-gated ion channel VDAC2 (P45880 whole entry): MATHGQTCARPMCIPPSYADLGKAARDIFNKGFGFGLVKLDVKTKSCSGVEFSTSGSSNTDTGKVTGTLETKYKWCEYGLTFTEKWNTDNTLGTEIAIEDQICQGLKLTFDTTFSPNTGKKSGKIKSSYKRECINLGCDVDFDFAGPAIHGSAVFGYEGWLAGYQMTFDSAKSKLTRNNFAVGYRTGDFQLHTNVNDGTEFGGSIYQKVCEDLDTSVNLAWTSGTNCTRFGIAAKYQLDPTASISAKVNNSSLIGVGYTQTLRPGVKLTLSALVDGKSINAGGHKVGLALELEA
# Chain of Plasma membrane calcium-transporting ATPase 4 (Q6Q477 whole entry): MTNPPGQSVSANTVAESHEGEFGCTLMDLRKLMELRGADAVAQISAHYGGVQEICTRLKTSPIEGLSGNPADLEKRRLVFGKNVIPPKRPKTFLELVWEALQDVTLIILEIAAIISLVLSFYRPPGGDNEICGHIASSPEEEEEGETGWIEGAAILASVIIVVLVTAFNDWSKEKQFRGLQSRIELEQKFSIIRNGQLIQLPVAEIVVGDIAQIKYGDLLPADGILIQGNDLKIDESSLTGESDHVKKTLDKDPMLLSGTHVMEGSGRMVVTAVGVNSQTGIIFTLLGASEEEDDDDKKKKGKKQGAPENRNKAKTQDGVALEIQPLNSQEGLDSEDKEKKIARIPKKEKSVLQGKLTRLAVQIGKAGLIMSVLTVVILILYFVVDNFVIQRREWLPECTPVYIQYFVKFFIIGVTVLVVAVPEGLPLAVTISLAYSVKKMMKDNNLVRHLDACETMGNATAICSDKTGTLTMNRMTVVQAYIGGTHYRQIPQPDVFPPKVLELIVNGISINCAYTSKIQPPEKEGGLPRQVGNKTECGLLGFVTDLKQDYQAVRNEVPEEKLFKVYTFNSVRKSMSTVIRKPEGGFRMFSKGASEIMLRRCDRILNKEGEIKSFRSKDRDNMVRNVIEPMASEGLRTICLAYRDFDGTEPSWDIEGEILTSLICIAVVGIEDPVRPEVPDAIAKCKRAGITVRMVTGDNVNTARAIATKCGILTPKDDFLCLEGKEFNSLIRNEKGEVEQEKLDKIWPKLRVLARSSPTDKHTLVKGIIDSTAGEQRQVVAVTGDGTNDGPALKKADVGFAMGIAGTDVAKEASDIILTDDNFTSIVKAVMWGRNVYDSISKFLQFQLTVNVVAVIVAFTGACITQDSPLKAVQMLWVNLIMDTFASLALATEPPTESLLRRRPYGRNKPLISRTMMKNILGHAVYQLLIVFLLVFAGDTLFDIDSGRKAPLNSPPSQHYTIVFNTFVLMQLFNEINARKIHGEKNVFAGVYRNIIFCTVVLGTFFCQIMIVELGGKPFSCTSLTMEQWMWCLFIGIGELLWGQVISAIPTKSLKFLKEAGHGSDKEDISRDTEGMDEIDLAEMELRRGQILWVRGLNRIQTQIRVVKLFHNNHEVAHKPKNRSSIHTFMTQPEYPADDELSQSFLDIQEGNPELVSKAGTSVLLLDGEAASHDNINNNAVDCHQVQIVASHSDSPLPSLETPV
# Chain of Mitochondrial import inner membrane translocase subunit Tim9 (Q9Y5J7 whole entry): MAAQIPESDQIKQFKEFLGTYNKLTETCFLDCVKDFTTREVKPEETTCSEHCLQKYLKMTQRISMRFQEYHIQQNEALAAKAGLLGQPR
substance,measurement,setting,value
"Rho-associated protein kinase 2, P70336",listed as a hit,[1],yes
"Transport and Golgi organization protein 1 homolog, Q8BI84",listed as a hit,[2],yes
"Microtubule-associated protein 1B, P14873",listed as a hit,[3],yes
"Mitochondrial import inner membrane translocase subunit TIM14, Q96DA6",listed as a hit,[4],yes
"Mitochondrial import inner membrane translocase subunit Tim22, Q9Y584",listed as a hit,[5],yes
"Basigin, P35613",listed as a hit,[6],yes
"Myosin-10, Q61879",listed as a hit,Myosin light chain 6B,yes
same,listed as a hit,Myosin-14,yes
same,listed as a hit,Myosin-9,yes
"Dihydrolipoyl dehydrogenase, mitochondrial, P09622",listed as a hit,[7],yes
"Contactin-associated protein 1, O54991",listed as a hit,Neurofascin,yes
"Neuronal pentraxin-1, Q62443",listed as a hit,[8],yes
"Septin-7, O55131",listed as a hit,[9],yes
same,listed as a hit,Septin-11,yes
same,listed as a hit,Septin-6,yes
same,listed as a hit,Septin-8,yes
same,listed as a hit,Septin-9,yes
"Calreticulin, P27797",listed as a hit,[10],yes
"Splicing factor, proline- and glutamine-rich, Q8VIJ6",listed as a hit,[11],yes
"Hexokinase-1, P19367",listed as a hit,[12],yes
"Non-selective voltage-gated ion channel VDAC2, P45880",listed as a hit,[13],yes
"Nucleosome assembly protein 1-like 1, P28656",listed as a hit,[14],yes
"H(+)/Cl(-) exchange transporter 7, P51798",listed as a hit,[15],yes
"Protein disulfide-isomerase A4, P13667",listed as a hit,[16],yes
"Peroxiredoxin-1, P35700",listed as a hit,Peroxiredoxin-2,yes
"Peroxiredoxin-1, Q06830",listed as a hit,Peroxiredoxin-4,yes
"Catalase, P04040",listed as a hit,[17],yes
"Phosphoglycerate mutase 2, O70250",listed as a hit,[18],yes
"Plasma membrane calcium-transporting ATPase 1, G5E829",listed as a hit,[19],yes
"ATP-dependent clpX-like chaperone, mitochondrial, O76031",listed as a hit,[20],yes
"Voltage-gated potassium channel subunit beta-2, P62482",listed as a hit,[21],yes
"Prefoldin subunit 1, O60925",listed as a hit,Prefoldin subunit 5,yes
"Glycerol-3-phosphate dehydrogenase, mitochondrial, P43304",listed as a hit,[22],yes
"Proteasome activator complex subunit 1, P97371",listed as a hit,[23],yes
"Proteasome subunit alpha type-2, P25787",listed as a hit,[24],yes
"Proteasome subunit alpha type-2, P49722",listed as a hit,[25],yes
"Proteasome subunit alpha type-4, Q9R1P0",listed as a hit,[26],yes
"Proteasome subunit beta type-7, P70195",listed as a hit,[27],yes
"Proteasome subunit beta type-1, O09061",listed as a hit,[28],yes
"Hsc70-interacting protein, P50502",listed as a hit,Putative protein FAM10A5,yes
"Nucleoside diphosphate kinase 6, mitochondrial, O75414",listed as a hit,[29],yes
"Moesin, P26038",listed as a hit,Radixin,yes
"ADP-ribosylation factor-like protein 8B, Q9NVJ2",listed as a hit,[30],yes
"Ras-related protein Rab-3C, P62823",listed as a hit,[31],yes
"ARF GTPase-activating protein GIT1, Q68FF6",listed as a hit,[32],yes
"Dual E2 ubiquitin-conjugating enzyme/E3 ubiquitin-protein ligase BIRC6, Q9NR09",listed as a hit,[33],yes
"S-adenosylhomocysteine hydrolase-like protein 2, Q68FL4",listed as a hit,[34],yes
